Experimental data published in PubChem BioAssay AID488841 (Sanford-Burnham Center for Chemical Genomics, 2010).
Out of some 1,400 compounds screened, about 380 (27%) were called active. The list shows a part of the results. Unmarked numbers belong to inactive results.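 The calls were made as follows: active = mean inhibition above 50% across duplicate retests at 10 µM; inactive = the rest.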

Assay: yeast NALP1 reporter signal suppression – S. cerevisiae, luminescence, single concentration, NALP1 inhibitor project, confirmation (AID 488841);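 also: plate controls were DMSO in galactose medium for no effect and cells in plain SD medium for full effect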
Settings: S. cerevisiae NALP1/ASC/Caspase-1 reporter, beta-gal luminescence; at 10 µM; hits give high values

**Q.** With Cc1ccc(N2C(=O)CC(Sc3ccccc3C(=O)O)C2=O)cc1 (stereo unspecified) as the compound, how does the inhibition read?
**A.** 40.4%

**Q.** For CCCCC(CC(O)COCCC)c1n[nH]c(=S)n1-c1ccccc1 (stereo unspecified), which inhibition is on record?
**A.** 44.8%

**Q.** For CCOC(=O)C1(Cc2ccc(OC)cc2)CCN(C(=O)CCc2cnccn2)CC1, which inhibition is on record?
**A.** 25.1%

**Q.** Which inhibition does the source give for COC(=O)c1ccccc1SC1CC(=O)N(c2ccccc2)C1=O (stereo unspecified) here?
**A.** 40.2%

**Q.** With Cc1sc(-c2ccncc2)nc1OC(=O)c1ccccc1 as the compound, how does the inhibition read?
**A.** 47.5%

**Q.** With COc1ccc(/C=C/C(=O)Nc2ccc3c(c2)CCC3)cc1OC as the compound, how does the inhibition read?
**A.** 79.2% (active)

**Q.** Which inhibition does the source give for Cc1ccc(/C(N)=N/OC(=O)c2cccs2)cc1 here?
**A.** 57.2% (active)

**Q.** For CCOC(=O)C1CCCCN1Cc1cccc(F)c1 (stereo unspecified), which inhibition is on record?
**A.** 19.9%

**Q.** With Cn1c(N)c(C(=O)COC(=O)C2(c3ccc(Cl)cc3)CCCC2)c(=O)n(C)c1=O as the compound, how does the inhibition read?
**A.** 28.2%

**Q.** With CCc1cccc2c(C(=O)COC(=O)c3ccc([N+](=O)[O-])s3)c[nH]c12 as the compound, how does the inhibition read?
**A.** 91.5% (active)

**Q.** Which inhibition does the source give for O=C(OC1CCOC1=O)c1cc(-c2ccc(Br)cc2)nc2ccccc12 (stereo unspecified) here?
**A.** 21%

**Q.** For O=C(Cc1ccc([N+](=O)[O-])cc1)c1ccc(O)cc1O, which inhibition is on record?
**A.** 39%

**Q.** Which inhibition does the source give for COc1ccccc1N1C(=O)C2CCC(c3ccccc3)CC2C1=O (stereo unspecified) here?
**A.** 40.1%

**Q.** Which inhibition does the source give for CCCOc1ccc(OCCSc2ncccn2)cc1 here?
**A.** 39.4%

**Q.** For COC(=O)c1ccc(Cn2cnc3c(cnn3-c3ccc(Cl)cc3)c2=O)o1, which inhibition is on record?
**A.** 34.6%

**Q.** For COc1ccc(CNC(=O)CCNS(=O)(=O)c2ccc(C)cc2)cc1, which inhibition is on record?
**A.** 19.6%

**Q.** With O=C(NC(=O)N1CCN(c2ccc(F)cc2)CC1)c1ccccc1 as the compound, how does the inhibition read?
**A.** 32.6%

**Q.** Which inhibition does the source give for O=C(CCN1C(=O)c2ccccc2C1=O)N1CCN(C2c3ccccc3-c3ccccc32)CC1 here?
**A.** 18.4%

**Q.** Which inhibition does the source give for Cc1ccccc1N(CC(=O)N/N=C/c1ccccc1Cl)C(=O)c1ccccc1 here?
**A.** 32%

**Q.** For CCOc1ccc(C(=O)Nc2ccc(-c3nc4ccccc4[nH]3)cc2)cc1[N+](=O)[O-], which inhibition is on record?
**A.** 26.6%

**Q.** Which inhibition does the source give for Cc1ccc(S(=O)(=O)c2nc(Nc3ccccc3)sc2Cl)cc1 here?
**A.** 55.3% (active)

**Q.** Which inhibition does the source give for COc1ccc(OC)c(/C=c2\sc3nc(-c4cccs4)nn3c2=O)c1 here?
**A.** 28.1%

**Q.** With CC(C)Oc1ccc(NC(=O)CCC(=O)O)cc1 as the compound, how does the inhibition read?
**A.** 21.6%

**Q.** For Cc1c(C(=O)NCC2COc3ccccc3O2)oc2ccc(S(=O)(=O)N3CC(C)CC(C)C3)cc12 (stereo unspecified), which inhibition is on record?
**A.** 21.3%

**Q.** For O=C(Nc1ccccc1)Nc1ccc(Br)cc1F, which inhibition is on record?
**A.** 50.3% (active)

**Q.** With COc1ccccc1-c1nnc2sc(COc3ccc(Cl)cc3)nn12 as the compound, how does the inhibition read?
**A.** 49.2%

**Q.** Which inhibition does the source give for Cc1cc(C(C)(C)C)cc(S(=O)(=O)Nc2ccc(O)c(C(=O)O)c2)c1C here?
**A.** 24.9%

**Q.** Which inhibition does the source give for c1ccc(-c2nc3cc4ccccc4cc3[nH]2)nc1 here?
**A.** 73.2% (active)

**Q.** For Cn1cnc([N+](=O)[O-])c1S(=O)(=O)c1ccc(Cl)cc1, which inhibition is on record?
**A.** 46.9%

**Q.** For O=C(CCC1CCCCC1)N1CCN(Cc2ccc3c(c2)OCO3)CC1, which inhibition is on record?
**A.** 59.6% (active)

**Q.** Which inhibition does the source give for COC(=O)c1ccc(NC(=O)CN2C(=O)CNC2=O)cc1 here?
**A.** 32.5%

**Q.** With CN(C=[N+](C)C)c1cccc2c1C(=O)c1ccccc1C2=O as the compound, how does the inhibition read?
**A.** 37%

**Q.** With Cc1cc(C(C)(C)C)cc(C)c1S(=O)(=O)N1CC(=O)Nc2ccccc21 as the compound, how does the inhibition read?
**A.** 38.6%

**Q.** For CCn1c(SCC(=O)Nc2oc(-c3ccccc3)c(-c3ccccc3)c2C#N)nnc1-c1cc(OC)cc(OC)c1, which inhibition is on record?
**A.** 22.6%

**Q.** Which inhibition does the source give for N/C(Cc1ccc([N+](=O)[O-])cc1)=N\OC(=O)c1ccccc1Br here?
**A.** 55.1% (active)

**Q.** For Cc1ccc(Oc2ccccc2/C=N/O)cc1, which inhibition is on record?
**A.** 42.1%

**Q.** Which inhibition does the source give for Cc1ccc(NC(=O)CNc2ccc(OC(C)C)cc2)cc1 here?
**A.** 50.8% (active)

**Q.** Which inhibition does the source give for Cc1cc2ncn(/N=C/c3ccc([N+](=O)[O-])s3)c2cc1C here?
**A.** 65.3% (active)

**Q.** Which inhibition does the source give for O=S(=O)(/N=C/c1c(O)ccc2ccccc12)c1cccs1 here?
**A.** 29.8%

**Q.** Which inhibition does the source give for O=C1CC(c2cccc(Cl)c2)CC(O)=C1C=Nc1cccc(Cl)c1 (stereo unspecified) here?
**A.** 36.5%

**Q.** For COc1cccc(/C=N/NC(=O)CNC(=O)C2COc3ccccc3O2)c1O (stereo unspecified), which inhibition is on record?
**A.** 41%

**Q.** For O=C(CN1CCCCC1)Nc1nc(-c2ccc(F)c(F)c2)cs1, which inhibition is on record?
**A.** 43.3%

**Q.** With O=S(=O)(Nc1cc(Sc2cccc3cccnc23)c(O)c2ccccc12)c1ccc(F)cc1 as the compound, how does the inhibition read?
**A.** 56.7% (active)

**Q.** With O=c1c(F)cn(C2CCCO2)c(=O)n1Cc1c(F)cccc1Cl (stereo unspecified) as the compound, how does the inhibition read?
**A.** 26.9%

**Q.** With CCN(CC)CCN1C(=O)c2ccccc2NC1c1ccc(N(C)C)cc1 (stereo unspecified) as the compound, how does the inhibition read?
**A.** 25.7%

**Q.** Which inhibition does the source give for CC(=O)c1c(C)oc2c1C(=O)c1ccccc1C2=O here?
**A.** 35.8%

**Q.** For C=C(C)C1CC=C(C)/C(=N/NC(=O)c2ccoc2C)C1 (stereo unspecified), which inhibition is on record?
**A.** 27.2%

**Q.** For CCCn1nc(NC(=O)c2ccccn2)c2cc3cc(C)ccc3nc21, which inhibition is on record?
**A.** 13.2%

**Q.** With CCOC(=O)c1c(C)n(C)c2ccc(OC)c(NC(=O)CN3CCN(C4CCCCC4)CC3)c12 as the compound, how does the inhibition read?
**A.** 23.2%

**Q.** For CC1=C(C(=O)Nc2ccc(Cl)cc2)C(c2ccco2)NC(=O)N1 (stereo unspecified), which inhibition is on record?
**A.** 23.4%

**Q.** For Oc1c(Br)cc(Br)cc1C=Nc1ccc2c(c1)OCO2, which inhibition is on record?
**A.** 48.6%
